Experimental data from PubChem BioAssay (EPA / NIEHS).
Calls of active or inactive are those of the source. The calls were made as follows: active = hit-call score of the fitted dose curve at least 0.9, where 1 is the maximum; inactive = score below 0.9.

Assay: ATG_GRE_CIS: Attagene CIS-FACTORIAL HepG2 Assay for human Glucocorticoid Response Elements (GRE) (AID 2282947)
Conditions: HepG2 GRE cis-reporter, Attagene multiplex mRNA; actives raise or lower the signal
Procedure: ATG_CIS is a cell-based, multiplexed-readout assay that uses HepG2, a human liver cell line, with measurements taken at 24 hours after chemical dosing in a 24-well plate.ATG_GRE_CIS is one of 52 assay component(s) measured or calculated from the ATG_CIS assay. It is designed to make measurements of mRNA induction, a form of inducible reporter, as detected with fluorescence intensity signals by Reverse transcription polymerase chain reaction (RT-PCR) and Capillary electrophoresis technology.Data from the assay component ATG_GRE_CIS was analyzed into 1 assay endpoint. This assay endpoint, ATG_GRE_CIS, was analyzed with bidirectional fitting relative to DMSO as the negative control and baseline of activity. Using a type of inducible reporter, measures of mRNA for gain or loss-of-signal activity can be used to understand the reporter gene at the transcription factor-level as they relate to the gene NR3C1. Furthermore, this assay endpoint can be referred to as a primary readout, because this assay has produced multiple assay endpoints where this one serves a reporter gene function. To generalize the intended target to other relatable targets, this assay endpoint is annotated to the nuclear receptor intended target family, where the subfamily is steroidal.
Human liver HepG2 cells are transiently transfected with multiple reporter transcription units (MRTUs) in 6-well plates using FuGene 6 reagent (Roche; 3 ml FuGene/1 mg DNA). The MRTU constructs are regulated by a cis-regulating element (promoter). […] A major difference between the CIS and TRANS system is that in CIS activities of endogenous TFs are measured, whereas the TRANS assay evaluates changes in activities of exogenous, chimeric NR-Gal4 proteins. […] At the end of 24 hour incubation, total RNA was isolated using TriZol reagent (Invitrogen). The isolated RNA is then reverse-transcribed using oligo(dT) primer and Mo-MLV reverse transcriptase (Invitrogen) with DNAse I (Ambion) treatment for 30 min. The one-tenth of the produced cDNA was amplified by PCR using Taq DNA polymerase (Invitrogen) and two reporter sequence-specific primers. The PCR products were fluorescently labeled by primer extension with 6-arboxyfluorescein (6-FAM) 5'-labeled reporter sequence-specific primer (2 min at 95 C, 20 s at 68 C and 10 min at 72 C) and these products were digested with 5U of HpaI (New England Biolabs) for 2h at 37 C. The fragments were purified using Qiaquick PCR columns (Qiagen), analyzed on an ABI 3130xL genetic analyzer (Applied Biosystems) with peak positions identified by using a set of X-rhodamine (ROX)-labeled MapMarker1000 molecular weight standards (BioVentures). The raw capillary electrophoresis data was processed using Attagraph software (Attagene).
With Clc1ccc(C(c2ccc(Cl)cc2)C(Cl)(Cl)Cl)cc1 the outcome was “inactive”. For CC(C)COC(=O)c1ccccc1C(=O)OCC(C)C, the outcome was “inactive”. With CN(C)[C@@H]1C(=O)C(C(N)=O)=C(O)[C@@]2(O)C(=O)C3=C(O)c4c(O)cccc4[C@@](C)(O)[C@H]3C[C@@H]12 the outcome was “inactive”. For O=C(O)C1C2CCC(O2)C1C(=O)O (stereo not given), the outcome was “inactive”. With CCCSC(=O)N(CCC)CCC the outcome was “inactive”. With Cc1ccc([N+](=O)[O-])cc1 the outcome was “inactive”. In the case of CCCCCCCCn1sccc1=O, the outcome is reported as “inactive”. For COP(=S)(OC)SCN1C(=O)c2ccccc2C1=O, the outcome was “inactive”. In the case of CCN(CC)CCO, the outcome is reported as “inactive”. With CCCCCCCCCCCCCN1CC(C)OC(C)C1 (stereo not given) the outcome was “inactive”. With O=C(N[C@H](c1ccccc1)[C@@H]1CN2CCC1CC2)c1c(Cl)ccc(C(F)(F)F)c1Cl the outcome was “inactive”. In the case of CCC[CH2][Sn]([Cl])([CH2]CCC)[CH2]CCC, the outcome is reported as “inactive”. In the case of Clc1ccccc1Cl, the outcome is reported as “inactive”. With OCCCBr the outcome was “inactive”. With Clc1ccc(C(c2ccc(Cl)cc2)C(Cl)Cl)cc1 the outcome was “inactive”. For Nc1ccc(Cc2ccc(N)cc2)cc1, the outcome was “inactive”. For COC(=O)Nc1nc2ccccc2[nH]1, the outcome was “inactive”. In the case of Nc1ccc([N+](=O)[O-])cc1, the outcome is reported as “inactive”. In the case of C1=Cc2cccc3cccc1c23, the outcome is reported as “inactive”. With CCCCOC(=O)c1ccccc1C(=O)OCc1ccccc1 the outcome was “inactive”. For O=C1CCCO1, the outcome was “inactive”. In the case of CC(C)(OOC(C)(C)c1ccccc1)c1ccccc1, the AC50 is reported as 78.3 µM (active). With CO[C@@H]1[C@H](OC(=O)NC(=O)CCl)CC[C@]2(CO2)[C@H]1[C@@]1(C)O[C@@H]1CC=C(C)C the outcome was “inactive”. In the case of CN(C)C(=O)Nc1ccc(Cl)cc1, the outcome is reported as “inactive”. For O=C(Oc1ccc(Br)cc1)N1CCN2CCC1CC2, the outcome was “inactive”. For Cn1cc(-c2ccccc2)c(=O)c(-c2cccc(C(F)(F)F)c2)c1, the outcome was “inactive”. With O=C(Nc1ccccc1)c1ccccc1I the outcome was “inactive”. For c1ccc(C2CO2)cc1 (stereo not given), the outcome was “inactive”. In the case of c1ccc(N=Nc2ccccc2)cc1, the outcome is reported as “inactive”. For CC(C)(C)OOC(C)(C)CCC(C)(C)OOC(C)(C)C, the outcome was “inactive”. In the case of Brc1ccc(Oc2ccccc2)cc1, the outcome is reported as “inactive”. With Cc1ccc(N=C=O)cc1N=C=O the outcome was “inactive”. In the case of ClC1=C(Cl)[C@]2(Cl)[C@H]3[C@H]([C@@H]4C=C[C@H]3C4)[C@@]1(Cl)C2(Cl)Cl, the outcome is reported as “inactive”. For O=P(OCCCl)(OCCCl)OCCCl, the outcome was “inactive”. With c1ccc(NNc2ccccc2)cc1 the outcome was “inactive”. With CCCCC(CC)COC(=O)c1ccc(C(=O)OCC(CC)CCCC)c(C(=O)OCC(CC)CCCC)c1 (stereo not given) the outcome was “inactive”. In the case of CCOc1cccc(C2(N3CCN(c4ccccc4)CC3)CCC(C)CC2)c1 (stereo not given), the outcome is reported as “inactive”. In the case of CCCCCOC(=O)c1ccccc1C(=O)OCCCCC, the outcome is reported as “inactive”. For CN(C)c1ccc(C(=O)c2ccc(N(C)C)cc2)cc1, the outcome was “inactive”. In the case of CC(C)(C)OOC(=O)c1ccccc1, the outcome is reported as “inactive”.
